Many of the other results were omitted from the sample, so hits are more common in it than they were.
KDM5B inh: inhibitors of human KDM5B histone demethylase; AID 1347165; KDM5B demethylase, FDH-coupled NADH fluorescence (FDH is formaldehyde dehydrogenase); Potency, µM (highest dose often 57.7 µM), usual class: inhibitors; 220,000 compounds, 2.6% hits; active = well fitted inhibition curve with a large enough effect; also: 0% is about no effect; nearly all actives have a fitted effect of over 70% in size
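Inhibition is measured as reduced NADH fluorescence generation from FDH coupling to formaldehyde release. Truncated KDM5BΔAP at 200 nM final acts on H3K4me3 peptide (12.5 µM in substrate mix) in pH 7.5 HEPES buffer with Tween-20, 30 min, room temperature.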
* hit, by the source's call. Potency is read from the fitted curve at half-maximal effect.

Results for CNc1ccc(-c2noc([C@@H]3CCCN3Cc3cnc4ccccc4c3)n2)cn1 ?
KDM5B inh: inactive

How did O=C(OCc1nc(-c2cccc(Cl)c2)no1)c1ccccn1 do in these assays?
KDM5B inh: inactive

What do the screens show for `Cn1c(-c2ccccc2)csc1=N`?
KDM5B inh: inactive

How did COc1cc2c(cc1OC)C(C[C@H]1CN(C(=O)C(=O)O)CC[C@H]1CC(=O)O)=NCC2 do in these assays?
KDM5B inh: inactive

What do the screens show for `CC(CN1CCOCC1)NS(=O)(=O)c1cc(F)cc(F)c1` (stereo not given)?
KDM5B inh: inactive

Results for O=C(c1ccc(-n2cccn2)cc1)N1CCCC1c1ccc2c(c1)OCCO2 (stereo not given) ?
KDM5B inh: inactive

How did Cc1ccc(NC(=O)COC(=O)c2ccccc2C)cc1F do in these assays?
KDM5B inh: inactive

How did COc1ccc(NC(=O)CSc2nc(C)cc3c2C(=O)OC3)cc1 do in these assays?
KDM5B inh: inactive

What do the screens show for `COC(=O)c1sccc1S(=O)(=O)N(CC(=O)Nc1cccc(C)c1C)c1ccc(Cl)cc1`?
KDM5B inh: inactive

Results for CCOC(=O)N1CCC(N2C(=O)c3ccc(C(=O)NCCOC)cc3C2=O)CC1 ?
KDM5B inh: inactive

Results for CCc1ccc(NC(=O)c2cc3n(n2)CC(c2ccc4c(c2)OCO4)OC3)cc1 (stereo not given) ?
KDM5B inh: 32µM*

What do the screens show for `COc1ccc(NS(=O)(=O)c2ccc(OCC(=O)Nc3ccc4c(c3)OCO4)c(C)c2)cc1`?
KDM5B inh: inactive

How did CCc1cc2c(Sc3ccc(C(F)(F)F)cn3)ncnc2s1 do in these assays?
KDM5B inh: inactive

How did O=C(c1cc(Br)cn2ccnc12)N1CCC(N2CCCCC2)CC1 do in these assays?
KDM5B inh: 28µM*

Results for O=C(Cn1cnc(S(=O)(=O)N2CCOCC2)c1)Nc1cccc(-c2ccno2)c1 ?
KDM5B inh: inactive

Results for CCCn1c(SCc2csc(-c3ccccc3)n2)nnc1C1CC1 ?
KDM5B inh: inactive

What do the screens show for `CCOc1ccccc1CNC(=O)c1nnn2cc(C)[nH]c(=O)c12`?
KDM5B inh: inactive

How did CCCc1noc(-c2cccn3c(CNC(=O)c4ccccc4OCC)nnc23)n1 do in these assays?
KDM5B inh: inactive

Results for COc1ccc(C(=O)N2CCCC(n3cc(-c4nc(-c5ccccc5)no4)nn3)C2)cc1OC (stereo not given) ?
KDM5B inh: inactive

What do the screens show for `COc1ccc(C(=O)NC2CCN(c3cc(-c4cccs4)[nH]n3)C2)cc1OC` (stereo not given)?
KDM5B inh: 11µM*

What do the screens show for `Cc1cccc(C(=O)N2CCC(c3nc4cc(C(F)(F)F)ccc4s3)CC2)n1`?
KDM5B inh: inactive

What do the screens show for `Fc1ccc(-c2nnc3ccc(NCc4cnccn4)nn23)nc1`?
KDM5B inh: inactive

How did CC(=O)c1ccc(NS(=O)(=O)c2ccc3[nH]c4c(c3c2)CCCC4)cc1 do in these assays?
KDM5B inh: inactive

What do the screens show for `COc1ccc(CNCC(O)COc2ccc(C(C)(C)C)cc2C)cc1OC` (stereo not given)?
KDM5B inh: inactive

What do the screens show for `CC(C)Cn1c(C2CC(=O)N(c3cccc(C(F)(F)F)c3)C2)nc2ccccc21` (stereo not given)?
KDM5B inh: inactive

How did O=C(c1nn(Cc2ccccc2)c(=O)c2ccccc12)N1CCCC1c1ccc2c(c1)OCCCO2 (stereo not given) do in these assays?
KDM5B inh: inactive

How did N#Cc1cccc(CN2C[C@@H](CO)[C@H](c3ccccn3)C2)c1 do in these assays?
KDM5B inh: 13µM*

How did C#CCNC(=O)c1ccc(-n2ccc(C(F)(F)F)n2)cc1 do in these assays?
KDM5B inh: inactive

Results for COc1cc(C2CC(=O)Nc3c2c(C)nn3-c2ccc(Cl)nn2)cc(OC)c1OC (stereo not given) ?
KDM5B inh: inactive

How did O=C(COc1ccccc1)NCCc1csc(-c2cccnc2)n1 do in these assays?
KDM5B inh: inactive

Results for CCCNC(=O)COc1cc(C)c2c(C)nn(-c3ccc(CC)cc3)c2n1 ?
KDM5B inh: inactive

Results for COc1ccc(-c2ccnc3nc(Cc4ccc(F)cc4)nn23)c(F)c1 ?
KDM5B inh: 25µM*

Results for COc1ccc(NC(=O)c2ccc3c(c2)OCC(=O)N(C)C3)c(F)c1 ?
KDM5B inh: inactive

How did O=C(NCc1ccc(Cl)cc1)c1cc2cccnn2n1 do in these assays?
KDM5B inh: 32µM*

What do the screens show for `COCCn1ccc2c(C3=CCOCC3)nc(-c3cccc(CO)c3)cc21`?
KDM5B inh: 40µM*

Results for CCOC(=O)c1c(S(=O)(=O)NCC(=O)N2CCCC2)c(C)n(C)c1C ?
KDM5B inh: inactive

How did C#CCN(C)C[C@@H]1C=C(C)[C@H](Cc2nnc(-c3ccc(C)cc3)o2)C[C@H]1C(C)C do in these assays?
KDM5B inh: inactive

What do the screens show for `CCCc1noc(-c2cccn3c(CNC(=O)c4ccc(F)cc4Cl)nnc23)n1`?
KDM5B inh: 14µM*

What do the screens show for `CN(C)[C@@H]1CN(C(=O)CCc2ccccc2)CC[C@]1(O)c1ccccc1`?
KDM5B inh: inactive

Results for COc1ccc(C(=O)/C=C/c2cccc(F)c2)cc1CSCC(=O)O ?
KDM5B inh: inactive

What do the screens show for `CC1=C[C@@H](CN2CCOCC2)[C@H](C(C)C)C[C@H]1Cc1nnc(-c2ccccc2)o1`?
KDM5B inh: inactive

Results for O=C1NC2(CCN([S+](=O)([O-])c3cccc(C(F)(F)F)c3)C2)COc2ccccc21 (stereo not given) ?
KDM5B inh: inactive

How did O=C(O)/C=C/c1cc(Cl)cc(Cl)c1 do in these assays?
KDM5B inh: inactive

What do the screens show for `COc1ccc(NC(=O)c2nnc(COCC(=O)NC3CCCCC3)s2)cc1`?
KDM5B inh: inactive

What do the screens show for `Cc1ccc(NC(=O)CCNc2c(C)nc3cnccn23)c(F)c1`?
KDM5B inh: 25µM*

What do the screens show for `Cn1ncc2c(C(=O)NCC3CC3)cc(-c3cccnc3)nc21`?
KDM5B inh: 100µM*

How did COc1ccc(-c2nc(Cn3c(-c4ccccc4)nc(C)c(CCO)c3=O)c(C)o2)cc1 do in these assays?
KDM5B inh: inactive

Results for CN(C)c1ncc2c(n1)C(C)(C(=O)NCC1CC1)CCC2 (stereo not given) ?
KDM5B inh: 32µM*

Results for Cc1cc(C)cc(NC(=O)CSCc2cc(=O)n3oc(C)cc3n2)c1 ?
KDM5B inh: inactive

What do the screens show for `Cc1ccc(Cn2ccnc2SCC(=O)NCc2ccc3c(c2)OCO3)cc1`?
KDM5B inh: inactive

How did O=C(Nc1nn2c(-c3ccccc3)nnc2s1)c1ccccc1F do in these assays?
KDM5B inh: inactive

Results for COc1cccc(F)c1-c1nc(C)c(C(=O)Nc2cccnc2)s1 ?
KDM5B inh: inactive

What do the screens show for `COc1ccc(S(=O)(=O)NC2CCN(C(=O)Nc3cc(Cl)ccc3OC)CC2)cc1`?
KDM5B inh: inactive

How did COc1ccc(CN2CCC(O)(c3csc(CN4CC[C@@H](O)C4)n3)CC2)cc1 do in these assays?
KDM5B inh: inactive

What do the screens show for `Clc1ccccc1COc1ccc(CNCc2cccnc2)cc1`?
KDM5B inh: inactive

What do the screens show for `Clc1ccc(Sc2ccnc3cc(Cl)ccc23)cc1`?
KDM5B inh: inactive

How did COc1ccc(NC(=O)CCc2nnc3ccc(NCc4ccccc4Cl)nn23)cc1 do in these assays?
KDM5B inh: inactive

What do the screens show for `CC(C)Cc1nc2nccc(-c3ccccc3)n2n1`?
KDM5B inh: 28µM*
